# TDP1 block – blocks human tyrosyl-DNA phosphodiesterase 1 | Potency, µM (doses to about 130 µM), for the others: top-dose activity change, negative = inhibition, actives largely listed as inhibitors | recombinant TDP1, AlphaScreen DNA substrate cleavage | 0.28% of 350,000 active; further: potency means the concentration at half of the fitted maximal effect; on the % scale 0 is the no-effect control and ±100 the full control effect; nearly all actives have a fitted effect of over 40% in size
# Target sequence (Q9NUW8 whole entry, looked up): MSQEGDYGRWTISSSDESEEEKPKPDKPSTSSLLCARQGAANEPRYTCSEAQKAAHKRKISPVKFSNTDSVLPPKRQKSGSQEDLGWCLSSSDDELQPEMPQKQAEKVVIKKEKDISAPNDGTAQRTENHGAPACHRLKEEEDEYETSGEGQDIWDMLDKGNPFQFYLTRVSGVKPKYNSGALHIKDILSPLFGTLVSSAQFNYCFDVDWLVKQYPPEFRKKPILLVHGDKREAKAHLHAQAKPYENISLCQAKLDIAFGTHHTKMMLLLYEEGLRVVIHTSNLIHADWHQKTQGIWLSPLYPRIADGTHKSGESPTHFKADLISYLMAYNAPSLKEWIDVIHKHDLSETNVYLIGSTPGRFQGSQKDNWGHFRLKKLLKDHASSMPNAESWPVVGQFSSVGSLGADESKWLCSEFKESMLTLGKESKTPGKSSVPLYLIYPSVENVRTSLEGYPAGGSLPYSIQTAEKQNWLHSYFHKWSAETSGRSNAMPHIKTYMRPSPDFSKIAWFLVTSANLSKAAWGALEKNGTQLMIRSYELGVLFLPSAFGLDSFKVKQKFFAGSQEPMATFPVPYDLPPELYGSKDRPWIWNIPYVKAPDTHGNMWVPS
#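 Here, a 5' biotin and 3' phosphotyrosine-FITC DNA oligonucleotide reports Tdp1 activity: intact substrate bridges AlphaScreen beads, while cleavage leaves a 3' phosphate and drops signal. All incubations at room temperature.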
# TDP1 cell noCPT – qHTS for Inhibitors of human tyrosyl-DNA phosphodiesterase 1 (TDP1): qHTS in cells in absence of CPT. DT40 Tdp1-/- hTDP1 cells, no CPT, ATP luminescence, 48 h. Potency, µM (highest dose often 46.2 µM), for the others: at the highest dose activity change, negative = growth inhibition, usual class: inhibitors. 15% of 420,000 active; further: potency means the concentration at half of the fitted maximal effect; on the % scale 0 is the no-effect control and ±100 the full control effect; nearly all actives have a fitted effect of over 55% in size
#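 Camptothecin absent (DMSO only). Human TDP1-complemented DT40 knockout cells, 400 cells/well, 37 °C for minimum 48 hr; ATP measured via CellTiter-Glo, 30 min dark incubation, luminescence.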
# TGFb SMAD3 inh – blocks TGF-b signaling; 1.2% of 410,000 active; AID 588855; Potency, µM (doses to about 46.1 µM), for inactives: top-dose activity, negative = inhibition, hits mostly inhibitors; HepG2 CAGA-GFP TGF-b/SMAD3 reporter, GFP fluorescence, 18 h; TGF-beta stimulated, 500 pg/mL final; further: potency means the concentration at half of the fitted maximal effect; on the % scale 0 is the no-effect control and ±100 the full control effect; nearly all actives have a fitted effect of over 65% in size
#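 Using HEPG2 CAGA-GFP reporter cells at 1000 cells/well, we pinned test compounds, stimulated with recombinant TGF-beta (500 pg/mL final) and measured total well GFP after 18 h.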
# DT40 TDP1 CPT – DT40-hTDP1 cell growth loss with CPT. chicken DT40 Tdp1-/-;hTDP1 cells + 20 nM CPT, ATP luminescence, 48 h. Potency, µM (titrated, usually from 46.2 µM), inactives show at the top dose activity change, negative = growth inhibition, actives largely listed as inhibitors. 12% of 420,000 active; further: potency means the concentration at half of the fitted maximal effect; on the % scale 0 is the no-effect control and ±100 the full control effect; nearly all actives have a fitted effect of over 55% in size
#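 Chicken DT40 Tdp1-/- cells stably complemented with human TDP1 were seeded at 400 cells/well in medium containing 20 nM camptothecin, exposed to pin-transferred compounds, and grown at 37 °C for at least 48 hr. Viability was read as ATP luminescence.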
# IL-1B inflam inh – inhibitors of inflammasome signaling (IL-1 beta secretion); THP-1 LPS/ATP IL-1B secretion, AlphaLISA, 16 h; active compounds read low; activity change, % at 57.5 µM; 4.7% of 360,000 active; in the data active means activity change below about -50%; inconclusive means mostly about -30% to -49%; further: on the % scale 0 is the no-effect control and ±100 the full control effect
#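 THP-1 cells pretreated 1 hr with compounds (up to 57.5 uM final), then stimulated with LPS (250 ng/mL final) plus ATP (1.25 mM final); secreted IL-1B measured by AlphaLISA after 16 hr, decreased signal indicating inhibition.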
# HepG2 viability – kills HepG2 cells in TGF-b inhibitor counter-screen; 0.76% of 410,000 active; Potency, µM (doses to about 46.1 µM), for the others: at the top dose activity change, negative = cytotoxicity, most hits filed as cytotoxic; HepG2 CAGA-GFP viability, ATP luminescence, 18 h; AID 588856; further: potency means the concentration at half of the fitted maximal effect
#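 CellTiter-Glo luminescence gave cytotoxicity after 18 hours at 37 degrees C. The cells were HepG2 CAGA-GFP in 1% FBS DMEM, stimulated with 500 pg/mL TGF-beta after compound addition. %Activity was normalised to no-cell wells (complete cell-killing) and DMSO (no toxicity), and curves were fitted and classified.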
# * = called active by the depositor; ? = inconclusive; nt = no result shown; [ ] = dose if it differs, or a comment. Compounds with a hit are over-represented: about 19% of the library has one in this group of screens. Unless noted, the call rests on the fitted dose curve; in most records, active means well fitted curve in the direction sought with a large enough effect; inconclusive means small, poorly fitted or top-dose-only effect, or another doubt; inactive means no such curve, though single readings can be large; an effect the other way counts as inactive or inconclusive.
SMILES,TDP1 block,TDP1 cell noCPT,TGFb SMAD3 inh,DT40 TDP1 CPT,IL-1B inflam inh,HepG2 viability
Cc1ccc(NS(=O)(=O)c2ccc3c(c2)n(C)c(=O)n3C)c(C)c1,4.2%,?,-10.7%,?,-54.4*,4.9%
CC(C)CCNc1nc2c(S(=O)(=O)c3ccc(Br)cc3)nnn2c2ccsc12,0.0%,-24.1%,11.9%,?,nt,-2.0%
COc1ccc(-c2noc(-c3ccccc3C(=O)Nc3cccnc3)n2)cc1,2.3%,?,4.7%,?,-0.6,1.8%
Cc1ccc(C(=O)c2cn(Cc3ccccc3F)c3cc4c(cc3c2=O)OCO4)cc1,0.0%,20.6µM*,-19.0%,?,nt,-4.3%
CCc1c(C)[nH]c2ccc(C)cc2c1=O,9.1%,?,-4.8%,?,10.1,-15.2%
O=C(c1ccccc1C(=O)N1CCN(c2ccccc2)CC1)N1CCN(c2ccccc2)CC1,4.1%,?,-7.0%,?,-4.9,6.1%
Cc1cc(C)n2c(NC3CCCCC3)c(-c3cccnc3)nc2n1,nt,16.4µM*,nt,?,-6.5,nt
C[C@H]1CN([C@@H](C)CO)C(=O)c2cccc(NC(=O)Nc3ccc(C(F)(F)F)cc3)c2O[C@@H]1CN(C)C(=O)Nc1ccc(F)cc1,1.7%,5.8µM*,?,5.17µM*,0.8,-89.2%
COc1ccccc1NC(C)C(=O)Nc1ccc(C(C)=O)cc1 (centres undefined),?,20.6µM*,-18.3%,?,2.5,1.2%
FC(F)(F)c1cc(Nc2ccccc2)nc(-c2ccccn2)n1,nt,25.9µM*,-20.1%,?,-22.3,-7.3%
Cc1ccc(S(=O)(=O)N(C)C)cc1NC(=S)NC(C)CCCC(C)C (centres undefined),1.9%,?,17.8µM*,25.9µM*,-72.6*,-34.0%
Cc1nc2nc(SCc3ccccc3)[nH]n2c(=O)c1C,nt,-28.8%,22.4%,?,-1.7,-2.1%
Cc1ccccc1-c1cc(C(=O)NCc2cccc(Br)c2)n(CC2CC(c3cccnc3)=NO2)n1 (centres undefined),-0.9%,18.4µM*,?,?,-24.0,-22.1%
COCCNC(=O)c1cc2c(c(-c3cccc(-c4cc5ccccc5o4)c3)n1)[C@H](CCO)N(S(=O)C(C)(C)C)C2 (some centres undefined),nt,23.1µM*,-5.1%,?,-8.0,-5.3%
CS(=O)(=O)c1ccc(Cl)c(NC(=O)c2cc(=O)[nH]c3ccc(S(=O)(=O)N4CCOCC4)cc23)c1,nt,-14.6%,-12.4%,-4.9%,6.7,-16.3%
COc1cc(CNC(=O)Nc2nc(C(N)c3ccccc3)cs2)cc(OC)c1OC (centres undefined),nt,-19.6%,-19.3%,4.0%,-20.5,-19.3%
COc1cc2[nH]c(C(=O)N3CC(C)OC(C)C3)cc2c(OC)c1OC (centres undefined),nt,-20.8%,-0.6%,-12.3%,-11.0,-49.9%
COc1ccc(CN2CCN(C(=O)c3cccs3)CC2)cc1,5.2%,-18.9%,-24.5%,-6.6%,-87.0*,-31.5%
CCc1ccc(C(=O)CC2(O)C(=O)N(Cc3ccc(C)cc3)c3ccccc32)cc1 (centres undefined),nt,2.59µM*,-29.9%,4.61µM*,nt,-25.6%
Cn1c(SCC(=O)NNC(=O)Cc2ccccc2)nc2ccccc2c1=O,-2.5%,13µM*,12.3%,20.6µM*,-11.0,2.8%
Cc1cccc(NCc2nnc3n2CCCCC3)c1C,0.0%,?,1.1%,-26.1%,nt,5.1%
CC(C)CCNC(=O)C1CCN(C(=O)N2CCOc3ccc(Cl)cc32)CC1,0.0%,?,?,25.9µM*,nt,-21.3%
CC(C)(C)c1ccc(C(=O)C[n+]2cc(Br)cc(Br)c2)cc1,nt,?,5.0%,?,nt,-5.2%
Cc1ccc(OCC(=O)O)c(O)c1,nt,-8.4%,-0.8%,-27.1%,21.7,13.0%
CC(C)(C)c1ccc(OCc2nnc(-c3ccccc3)o2)cc1,3.7%,-26.4%,?,-26.0%,nt,-15.5%
SMILES,TDP1 block,TDP1 cell noCPT,TGFb SMAD3 inh,DT40 TDP1 CPT,IL-1B inflam inh,HepG2 viability
CCCCC[C@H](O)/C=C/[C@@H]1[C@H](C/C=C\CCCC(=O)O)[C@@H](O)C[C@H]1O,3.7%,nt,nt,nt,nt,nt
CCOC(=O)c1cc2c(c(-c3cccc(C#Cc4ccc(OC)c(OC)c4)c3)n1)[C@@H](CCO)N(S(=O)C(C)(C)C)C2 (some centres undefined),nt,?,?,?,-28.3,-16.4%
COc1ccc(-c2nc3c4cnn(-c5ccccc5F)c4ncn3n2)cc1,-2.5%,-4.3%,nt,8.5%,nt,-7.0%
C1=C(c2ccc(-c3ccccc3)cc2)Nc2ncnn2C1c1ccco1 (centres undefined),5.9%,16.4µM*,176.7%,20.6µM*,40.6,-2.5%
CC(C)(C)OC(=O)NCCCC[C@H](NC(=O)c1nc[nH]c1C(=O)N1CCc2ccccc2C1)C(=O)OC(C)(C)C,7.1%,20.6µM*,-4.6%,25.9µM*,?,-16.4%
CC(C(c1ccc2c(c1)OCO2)c1c(N)n(C)c(=O)n(C)c1=O)[N+](=O)[O-] (centres undefined),nt,16.4µM*,?,?,-12.0,-7.3%
COc1ccc(N2CCN(C(=O)C3CCCN(S(=O)(=O)c4c(C)noc4C)C3)CC2)cc1 (centres undefined),nt,?,-0.1%,?,8.9,-3.4%
Cc1ccc(C)c(NC(=O)N2CCN(C(=O)c3nsc4ccccc34)CC2)c1,0.0%,18.4µM*,-16.6%,?,nt,9.2%
COc1cc(C(C[N+](=O)[O-])c2c(N)n(C)c(=O)n(C)c2=O)ccc1O (centres undefined),2.6%,6.51µM*,?,6.51µM*,-1.9,-41.3%
Cc1ccc(Cl)cc1NCc1nnc2n1CCCCC2,2.7%,4.0%,2.8%,-0.9%,nt,3.4%
COc1ccc(C2CC(c3c(-c4ccccc4)c4cc(Cl)ccc4[nH]c3=O)=NN2C(=O)CCC(=O)O)cc1 (centres undefined),9.0%,0.6%,16.9%,0.7%,-5.2,25.6%
CCC(c1nnnn1C(C)(C)CC)N(CCCO)Cc1cc2cc(C)cc(C)c2[nH]c1=O (centres undefined),1.1%,20.6µM*,6.0%,?,?,17.9%
Cc1cc(=O)n(CC(=O)Nc2ccc([N+](=O)[O-])cc2)c(-n2nc(C)cc2C)n1,5.2%,20.6µM*,-6.9%,18.4µM*,nt,-0.6%
CC1Cc2cc(S(=O)(=O)N3CCCCC3)ccc2N1C(=O)C1CCC1 (centres undefined),0.4%,?,7.4%,20.6µM*,-6.7,2.1%
CCOc1ccc(CCNC(=O)c2cc3c(=O)[nH]c4ccc(C)cc4c3s2)cc1OCC,9.0%,18.4µM*,?,4.11µM*,nt,-26.9%

# From PubChem BioAssay
